Experimental data as given in PubChem BioAssay (Tox21).
Inconclusive results are not listed. The source made the active and inactive calls. Calls come from the whole dose curve; as a rule, active = well fitted inhibition curve with a large enough effect in the signal ratio in the repeat runs (not every such curve was filed as active); inconclusive = weak or mixed curves, or effect the other way; inactive = no such curve, though single readings can be large or run the other way; the % refers to the signal ratio.
% is set by controls: 0 for no effect and ±100 for the full control effect.

The compounds below were run against Estrogen receptor beta (Homo sapiens) (UniProt Q92731) (assay: qHTS assay to identify small molecule antagonists of the estrogen receptor beta (ER-beta) signaling pathway (AID 1259378)). Details: ER-beta-UAS-bla HEK293T, beta-lactamase FRET ratio, 16 h; series mostly up to 92.4 µM.
Estrogen receptor beta (Homo sapiens), sequence (Q92731 whole entry, looked up): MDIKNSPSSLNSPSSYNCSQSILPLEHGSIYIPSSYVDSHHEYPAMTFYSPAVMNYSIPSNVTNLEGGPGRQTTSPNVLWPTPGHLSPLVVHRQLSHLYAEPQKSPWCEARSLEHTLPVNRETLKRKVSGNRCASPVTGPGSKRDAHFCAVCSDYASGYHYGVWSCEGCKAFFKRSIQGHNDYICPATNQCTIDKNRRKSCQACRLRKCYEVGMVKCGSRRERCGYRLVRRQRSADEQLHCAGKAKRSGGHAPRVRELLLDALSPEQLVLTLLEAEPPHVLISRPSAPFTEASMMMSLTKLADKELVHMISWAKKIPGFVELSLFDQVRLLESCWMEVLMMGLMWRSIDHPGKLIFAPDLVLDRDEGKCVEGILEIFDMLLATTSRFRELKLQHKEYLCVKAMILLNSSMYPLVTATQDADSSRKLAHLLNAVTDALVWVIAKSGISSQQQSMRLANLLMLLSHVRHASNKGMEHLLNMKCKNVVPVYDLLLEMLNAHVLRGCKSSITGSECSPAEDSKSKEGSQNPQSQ
Excerpt: National Center for Advancing Translational Sciences [NCATS]
NIH Chemical Genomics Center [NCGC]
U.S. Environmental Protection Agency [EPA]
National Institutes of Environmental Health Sciences [NIEHS]
National Toxicology Program [NTP]
U.S. Food and Drug Administration [FDA]
Estrogen receptor (ER), a nuclear hormone receptor, plays an important role in development, metabolic homeostasis and reproduction. Two subtypes of ER, ER-alpha and ER-beta, have similar expression patterns with some uniqueness in both types. Endocrine disrupting chemicals (EDCs) and their interactions with steroid hormone receptors like ER causes disruption of normal endocrine function. To identify the compounds that inhibit ER signaling, an ER-beta-UAS-bla GripTite cell line (Life Technologies, Madison, WI, USA) containing a beta-lactamase reporter gene under the control of an UAS response element was used to screen Tox21 10K compound library.
Tox21 Assay Protocol Summary:
ER-beta-UAS-bla HEK293T cells were dispensed at 2,000 cells/4 uL of assay medium containing 2% charcoal stripped FBS per well into black wall/clear-bottom 1536-well plates using a Multidrop Combi (ThermoFisher Scientific, Waltham, MA) dispenser. After the assay plates were incubated at a 37C and 5% CO2 for 6 hr, 23 nL of compounds dissolved in DMSO, positive controls or DMSO only was transferred to the assay plate by a Pintool station (Kalypsys, San Diego, CA), followed by addition of 1 uL (1nM as final concentration) of 17-beta-estradiol (E2) in assay medium using a BioRAPTR FRD (Flying Reagent Dispenser, Aurora Discovery, San Diego, CA). The plates were incubated at 37C and 5% CO2 for 16 hr. Then 1 uL of LiveBLAzerTM B/G FRET substrate was added using a Flying Reagent Dispenser, the plates were incubated at room temperature for 2 hours, and fluorescence intensity was measured by an Envision plate reader (PerkinElmer, Shelton, CT).
With `Nc1cc(C(=O)O)ccc1Cl` the outcome was “inactive”. With `CNC(=O)NC` the outcome was “inactive”. With `C=C[C@@H](C)CCC=C(C)C` the outcome was “inactive”. `O=c1cc(O)c(Cl)c[nH]1` was tested, and the outcome was “inactive”. In the case of `CC(C)CCCCCCOC(=O)C1CCCCC1C(=O)OCCCCCCC(C)C` (stereo not given), the outcome is reported as “inactive”. `CC(=O)c1ccc2c(c1)CCCC2` was tested, and the outcome was “inactive”. With `C=CCOC(=O)c1ccc(C(=O)OCC=C)c(C(=O)OCC=C)c1` the outcome was “inactive”. In the case of `C[C@@H]1C[C@H]2[C@@H]3C[C@H](F)C4=CC(=O)C=C[C@]4(C)[C@@]3(F)[C@@H](O)C[C@]2(C)[C@@]1(O)C(=O)CO`, the outcome is reported as “inactive”. `O=C1OC(=O)c2cc(Oc3ccc4c(c3)C(=O)OC4=O)ccc21` was tested, and the outcome was “inactive”. `CC1(N)CCC(C(C)(C)N)CC1` (stereo not given) was tested, and the outcome was “inactive”. `CCOC(=O)CC(CC(=O)OCC)(OC(C)=O)C(=O)OCC` was tested, and the outcome was “inactive”. With `O=S1(=O)CCCC1` the outcome was “inactive”. For `O=S(=O)(O)c1cc(O)ccc1O`, the outcome was “inactive”. In the case of `CCCCCCCC[Si](OCC)(OCC)OCC`, the outcome is reported as “inactive”. `CC(=O)Nc1ccc(C)cc1` was tested, and the outcome was “inactive”. In the case of `C=CCOCC(CO)(COCC=C)COCC=C`, the outcome is reported as “inactive”. In the case of `CCCCC(=O)N(C)C`, the outcome is reported as “inactive”. In the case of `BrC/C=C/CBr`, the activity, negative = inhibition is reported as 8.47% [at 19 µM] (inactive). For `CC(Cl)COP(=O)(OCC(C)Cl)OCC(C)Cl` (stereo not given), the outcome was “inactive”. In the case of `Cc1ccccc1C(=O)N1CC/C(=N\OS(=O)(=O)O)c2ccc(Cl)cc21`, the outcome is reported as “inactive”. With `CCCOC(=O)CCCCC(=O)OCCC` the outcome was “inactive”. In the case of `CC(C)(c1ccc(Oc2ccc3c(c2)C(=O)OC3=O)cc1)c1ccc(Oc2ccc3c(c2)C(=O)OC3=O)cc1`, the outcome is reported as “inactive”. With `C/C=C(\C)C(=O)OCC/C=C\CC` the outcome was “inactive”. `Cc1cccc(Nc2ccncc2S(=O)(=O)NC(=O)NC(C)C)c1` was tested, and the outcome was “inactive”. `NC(=O)NC(=O)Cc1ccccc1` was tested, and the outcome was “inactive”. For `COCCOCCOCCOC`, the outcome was “inactive”. For `O=c1[nH]c(=O)c2[nH]c(=O)[nH]c2[nH]1`, the activity, negative = inhibition was 11.9% [at 8.39 µM] (inactive). In the case of `CCN(CCC#N)c1ccccc1`, the outcome is reported as “inactive”. For `CC(CC(=O)O)CC(C)(C)C` (stereo not given), the outcome was “inactive”. With `CN=C(NC#N)NCCSCc1csc(N=C(N)N)n1` the outcome was “inactive”. In the case of `CCC(=O)OCCC(C)CCC=C(C)C` (stereo not given), the outcome is reported as “inactive”. For `NS(=O)(=O)c1cc2c(cc1Cl)NC(C(Cl)Cl)NS2(=O)=O` (stereo not given), the outcome was “inactive”. With `CCOC(=O)CC#N` the outcome was “inactive”. In the case of `CCOC(=O)CCCCCCCCC(=O)OCC`, the outcome is reported as “inactive”. With `CCCCCCCCCCC` the outcome was “inactive”. `CC(C)(C)c1ccc(C=O)cc1` was tested, and the outcome was “inactive”. In the case of `CCCCOC(=O)C(C)OC(=O)CCC` (stereo not given), the outcome is reported as “inactive”. `COc1ccc(/C=N/NC(=O)c2ccncc2)cc1OC` was tested, and the outcome was “inactive”. In the case of `CCCCCCCCC(=O)OCC`, the outcome is reported as “inactive”. With `Cc1nc2ccccc2c(=O)o1` the outcome was “inactive”.
